In article PMC6792352, “Limited Chemical Structural Diversity Found to Modulate Thyroid Hormone Receptor in the Tox21 Chemical Library” (Environmental Health Perspectives, 2019):
Where a name gives a salt, the structure may show the parent alone.

Each compound was assayed on thyroid hormone receptor (endogenous TRα and TRβ). Settings: read-out: Average AC50 (uM) GH3-TRE-Antag, antagonist mode, 1 nM T3, no GH3 cytotoxicity hit.
Parameters: species or system GH3-TRE-Luc (rat pituitary); GH3-TRE-Luc luciferase reporter, antagonist mode against 1 nM T3, loss of signal, qHTS

Structure (SMILES) | AC50 [µM]
CCCOC(=O)c1ccc(N)cc1 [Risocaine] | 44.3
CCCCCCCCCCCCCCCCCCCCCC(=O)Nc1ccn([C@@H]2O[C@H](CO)[C@@H](O)[C@@H]2O)c(=O)n1 [Enocitabine] | 17.3
CC[C@@]1(O)C(=O)OCc2c1cc1n(c2=O)Cc2cc3c(CN(C)C)c(O)ccc3nc2-1 [Topotecan hydrochloride] | 2.45
